The values that follow come from PubChem BioAssay AID2417 (National Center for Advancing Translational Sciences (NCATS), 2010).

Out of some 140,000 compounds screened, about 4,300 (3.1%) were called active. Another 21% or so got no clear call; they are omitted. The entries come from a sample that favours actives as a whole. Values without a mark were called inactive.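 Rule for the calls: active = readout at or below -70, meaning at least 70% loss of cells showing the perinucleolar compartment, a nuclear body marking cancer cells; inconclusive = readout between -30 and a set limit; inactive = the rest.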

A short description of this assay: High Content Assay for Compounds that inhibit the Assembly of the Perinucleolar Compartment.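 Note: plate controls were DMSO wells for no effect and camptothecin positive control wells for full effect.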 The note with it: PC3M PTB-GFP, PNC prevalence imaging, 16 h; at 10 µM; hits give low values. In short, it runs like this:
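Read-out is percentage of cells bearing a perinucleolar compartment, from automated 20x imaging of fixed, Hoechst-stained PC3M PTB-GFP cells. Cells were seeded 4 h, then exposed 16 h to compound (23 nl of library stock) in duplicate plates.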
In the case of `COc1ccc(C(=O)NC2(C(F)(F)F)NC(=O)N(CCCc3ccccc3)C2=O)c(OC)c1OC` (centres undefined), the activity change (PNC), negative = inhibition was -8.14%. The same measure for `Cc1cc(F)ccc1S(=O)(=O)N1CCCOC1CNC(=O)C(=O)NCCC1=CCCCC1` (centres undefined): 14.2%. The same measure for `CCC(=O)Nc1c(C)n[nH]c1C`: 0.725%.

`COC(=O)c1c(NC(=O)c2cccs2)sc2c1CCCC2`: the activity change (PNC), negative = inhibition is -6.02%. Take `Cc1ccc(SCCC(=O)OCC(=O)Nc2ncc(Cl)cc2Cl)cc1`: the activity change (PNC), negative = inhibition was -2.97%. `O=C(COc1ccc2oc3c(c2c1)CCCC3)Nc1ccccn1`: the activity change (PNC), negative = inhibition is -26.2%. As to `CCOc1ccc(OCC)c(-c2c(=O)n(OCc3ccc(Cl)cc3)c3ccccc3[n+]2[O-])c1`, the activity change (PNC), negative = inhibition is 60.4%.

On to `O=C(c1cccnc1NCc1ccccc1)N1CCOCC1`, for which the activity change (PNC), negative = inhibition was 40.9%. The same measure for `Cc1nn(-c2ccccc2)c(-n2cccc2)c1C(=O)O`: 4.84%; for `Cc1ccccc1C(OCCN(C)C)C1CCCCC1` (centres undefined): -5.25%; for `CCOC(=O)C1CCN(c2ncnc3c2oc2ccc(Br)cc23)CC1`: 11.1%. Regarding `Cc1ccc(C(=O)C(=S)N2CCOCC2)cc1`, the activity change (PNC), negative = inhibition is -3.45%. To `CC(Sc1nnc2c(n1)C1CCC2(C)C1(C)C)C(=O)Nc1ccccc1` (centres undefined) belongs 11.5%; to `COc1ccc(NC(=O)Nc2ccc3nsnc3c2)cc1`, -27.5%; to `CC(=O)NC1C(Oc2ccc(C)cc2)OC2COC(c3ccco3)OC2C1O` (centres undefined), -119% (active).

Consider `O=C(Nc1cccc(F)c1)c1ccc(S(=O)(=O)N2CCCC2)cc1`, for which the activity change (PNC), negative = inhibition was 8.69%.

Consider `CCc1ccc(NC(=O)C(C)OC(=O)/C=C/c2cccc([N+](=O)[O-])c2)cc1` (centres undefined), for which the activity change (PNC), negative = inhibition is 10.2%. The same measure for `CNc1nc(SC)nc(N(C#N)CC(=O)OC)n1`: -100% (active); for `CCOC(=O)CC(NC(=O)C1c2ccccc2Oc2ccccc21)c1ccc(C)cc1` (centres undefined): -19.2%; for `COCCOC(=O)C1=C(C)Nc2nc(C)nn2C1c1ccccc1` (centres undefined): -12.5%.

Take `O=C(c1cccs1)n1nc(NCc2ccccc2)nc1NCc1ccccc1`: the activity change (PNC), negative = inhibition is -4.14%. `COCCCNC(=S)NC(=O)c1ccccc1`: the activity change (PNC), negative = inhibition is -29.6%. For the molecule `Cc1ccc(C(C)NC(=O)Cn2nc(C)c([N+](=O)[O-])c2C)cc1` (centres undefined), the activity change (PNC), negative = inhibition is 1.18%.

For the molecule `COc1ccc(C/C(C)=N/NC(=O)c2ccncc2)cc1`, the activity change (PNC), negative = inhibition is 36.6%. Take `CN(C)CCNC(=O)/C(=C/c1cccc([N+](=O)[O-])c1)NC(=O)c1ccccc1`: the activity change (PNC), negative = inhibition was -1.37%. On to `COC(=O)C1=C(Nc2ccc(OC)cc2)C=C(C)C(C(=O)OC)C1c1ccc(C)cc1` (centres undefined), for which the activity change (PNC), negative = inhibition is -17.7%. Consider `CC1Cc2ccccc2N1C(=O)Cn1cnc2ccccc2c1=O` (centres undefined), for which the activity change (PNC), negative = inhibition was -80.4% (active). With `CCOc1cccc(-n2nnnc2-c2ccc(OC)cc2)c1`, the activity change (PNC), negative = inhibition was -83.5% (active). The same measure for `COCCOC(=O)c1c(C)oc2cc(Br)c(OCC(N)=O)cc12`: -7.11%; for `CCC1(CC)Cc2ccccc2-c2nc3ccccc3c(=O)n21`: 35.3%; for `C=CCn1c(SCC(=O)/C(C#N)=C(\C)N)nc2sc(C)c(C)c2c1=O`: -7.62%. The same measure for `O=C(CCN1C(=O)C2C3C=CC(C3)C2C1=O)Nc1ccccc1F` (centres undefined): 25%; for `Cc1nc2ccccc2cc1OCc1ccc(F)cc1`: 41.2%. For the molecule `Cc1ccc(-c2cc(C(=O)N/N=C/C=C/c3ccccc3)n[nH]2)o1`, the activity change (PNC), negative = inhibition is -21.8%. To `O=C(NC1CC1)c1cccc(Br)c1` belongs 8.13%; to `CCCSC(=S)NC1CCS(=O)(=O)C1` (centres undefined), -6.42%; to `Cc1cccc2cc3c(N)c(C(=O)N4CCCc5ccccc54)sc3nc12`, -97.5% (active).

With `O=C(OCC(O)C(O)COC(=O)c1ccccc1)c1ccccc1` (centres undefined), the activity change (PNC), negative = inhibition is -83.5% (active). `CN(CC(=O)NCCc1ccccc1)S(=O)(=O)c1cnc[nH]1`: the activity change (PNC), negative = inhibition was -5.8%. To `Cc1ccc(CC(=O)Nc2ccc(OC(F)F)c(Cl)c2)cc1C` belongs 5.84%; to `COCCCN(C(=S)Nc1c(C)cc(C)cc1C)C(C)c1ccncc1` (centres undefined), -82.2% (active). `CN(C)/C(=N\OC(=O)c1ccccc1)c1nonc1N`: the activity change (PNC), negative = inhibition is 6.05%. On to `COc1ccc(COC(=O)N/N=C(\C)CC(=O)Nc2ccc(Cl)cc2)cc1`, for which the activity change (PNC), negative = inhibition was 20.7%. To `CCn1nc(C)c(/C=N/NC(=O)Cc2ccc(Cl)cc2)c1C` belongs 49.9%. Turning to `C/C(Cc1ccccc1)=N\NC(=O)CNC(=O)c1cccc(Br)c1`, the activity change (PNC), negative = inhibition was 19.9%.

For `CCOC(=O)c1c(-c2ccc(C)cc2C)csc1NC(=O)CSc1nnnn1C`, the activity change (PNC), negative = inhibition was -85.2% (active). The same measure for `O=C(COc1ccc(Cl)cc1)NCCSc1ccccc1`: 8.59%; for `CC(=O)Nc1ccc(OC(=O)COc2ccc(Br)cc2)cc1`: 36.4%. With `COCC(C)n1c(C)cc(C(=O)CSc2cc(C)c3ccccc3n2)c1C` (centres undefined), the activity change (PNC), negative = inhibition is -11.6%. To `COC(=O)c1cn(-c2ccccc2)nc1-c1cccnc1` belongs -22.9%. Take `CC1CCN(S(=O)(=O)c2ccc(S(=O)(=O)NCc3ccco3)cc2)CC1`: the activity change (PNC), negative = inhibition was -100% (active). To `COc1ccccc1-c1nnc(NC(=O)c2cccc(N3C(=O)CCC3=O)c2)o1` belongs -7.63%. Consider `CNC(=O)CSc1nnnn1-c1ccc(C)cc1C`, for which the activity change (PNC), negative = inhibition is -10.4%. The same measure for `CN(C)S(=O)(=O)c1ccc(N2CCCC2=O)c([N+](=O)[O-])c1`: 43.2%; for `Cc1ccc(-n2nc3cc(C)c(NC(=O)c4cccnc4)cc3n2)cc1`: 22.4%.

As to `O=C(/C=C/c1cccs1)NCc1cccnc1`, the activity change (PNC), negative = inhibition was -0.603%. For `C/C(=N\NC(=O)Cc1ccc(Cl)cc1)c1ccccn1`, the activity change (PNC), negative = inhibition is -18.2%.

In the case of `O=C(CN1CCN(S(=O)(=O)c2ccc(F)cc2)CC1)Nc1ccccc1F`, the activity change (PNC), negative = inhibition was -12%. To `O=C(Oc1ccccc1Cl)c1ccc(N2CCOCC2)c([N+](=O)[O-])c1` belongs 20.3%.
